The list is not random: actives were taken first. Their share in the collection is about 3.2%.
AMA1 RON2 block = qHTS for Inhibitors of AMA1-RON; Towards Development of Antimalarial Drug Lead: Primary Screen; AlphaScreen AMA1-biotinylated RON2 peptide binding; Potency, µM (series often up to 58.2 µM), most hits filed as inhibitors; 0.2% of 360,000 active; AID 720542, 2013; note: nearly all actives have a fitted effect of over 45% in size
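AMA1 (3D7) with his tag at 25 nM final met compounds first, then biotinylated RON2 peptide at 25 nM; detection used donor plus acceptor beads, 10 µg/mL apiece, read by AlphaScreen after 30 min at room temperature.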
RE007 growth inh = qHTS Assay for Inhibitors of the HIV-1 protein Vpr; S. pombe RE007 Vpr strain, BacTiter-Glo ATP luminescence, 24 h; AID 651644, 2012; Potency, µM (titrated, usually from 92.2 µM), hits mostly inhibitors; 0.21% of 360,000 active; active = well fitted falling curve with a large enough effect; inconclusive = small, poorly fitted or top-dose-only effect; inactive = no such curve, though single readings can be large or run the other way; note: nearly all actives have a fitted effect of over 50% in size
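Fission yeast RE007 carrying one integrated HIV-1 vpr copy, seeded at OD 0.01 in PMG+AL medium with 23 nL pinned compound. Grown 24 h at 30 degrees; viability read by BacTiter-Glo luminescence after 5 min.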
AmpC detergent = qHTS Inhibitors of AmpC Beta-Lactamase (assay with detergent); P00811; AmpC hydrolysis of nitrocefin, absorbance 480 nm, 0.01% Triton; Potency, µM (highest dose often 114 µM), hits mostly inhibitors; 0.041% of 370,000 active; note: nearly all actives have a fitted effect of over 25% in size
Target sequence (P00811 whole entry, looked up): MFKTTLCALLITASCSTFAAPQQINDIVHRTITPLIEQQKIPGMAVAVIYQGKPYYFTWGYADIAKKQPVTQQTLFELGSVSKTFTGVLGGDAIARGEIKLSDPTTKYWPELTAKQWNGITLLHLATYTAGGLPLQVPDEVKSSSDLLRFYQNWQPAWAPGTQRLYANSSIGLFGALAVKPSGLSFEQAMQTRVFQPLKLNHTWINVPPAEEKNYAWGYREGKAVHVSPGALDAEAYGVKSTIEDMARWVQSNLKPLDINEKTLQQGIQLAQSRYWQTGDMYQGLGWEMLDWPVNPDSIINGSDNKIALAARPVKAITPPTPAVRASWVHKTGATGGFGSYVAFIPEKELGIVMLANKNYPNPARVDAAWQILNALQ
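AmpC (5.3 nM in the dispensed reagent) in 20 mM phosphate pH 7.0 with 0.01% (detergent screen) or 0.0001% Triton X-100 was preincubated with compounds for 15 min at room temperature. Nitrocefin was then added from an 800 uM solution, and hydrolysis was followed at 480 nm.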
AmpC inh no detg = qHTS Inhibitors of AmpC Beta-Lactamase (assay without detergent). P00811. AmpC nitrocefin hydrolysis, absorbance 480 nm, 0.0001% Triton. Potency, µM (top dose mostly 57.1 µM), most hits filed as inhibitors. 0.52% of 330,000 active; note: nearly all actives have a fitted effect of over 20% in size
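20 mM phosphate pH 7.0 + 0.01% (detergent screen) or 0.0001% Triton X-100; 5.3 nM AmpC reagent; cpd preinc 15 min RT; nitrocefin (800 uM stock) to start; A480 q20 s × 4 min; Activity was normalised to no-enzyme and no-compound control wells.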
Sm TGR inh = qHTS Assay for the Inhibitors of Schistosoma Mansoni Peroxiredoxins. Schistosoma mansoni thioredoxin glutathione reductase (TGR), Q962Y6. purified TGR, DTNB reduction, TNB absorbance 405 nm. Potency, µM (highest dose often 114 µM), most hits filed as inhibitors. 3% of 360,000 active; note: nearly all actives have a fitted effect of over 60% in size
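Kinetic colorimetric format: TGR-catalysed, NADPH-driven DTNB reduction monitored via TNB absorbance. Enzyme dispensed at 20 nM; compound exposure 15 min at room temperature before reaction start.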
Of the large screens only hits and unclear results are named; the others gave an inactive call. Unless noted, calls come from the whole dose curve; as a rule, active = well fitted curve in the direction sought with a large enough effect; inconclusive = small, poorly fitted or top-dose-only effect, or another doubt; inactive = no such curve, though single readings can be large; an effect the other way counts as inactive or inconclusive.

O=C(CC(c1ccccc1)c1cc(Br)ccc1O)NCC1(c2ccccc2)CCCC1 (stereo unspecified)	none (no result: AMA1 RON2 block, RE007 growth inh, AmpC inh no detg)
O=C(c1cc2ccccc2cc1O)N1CCCC(C(F)(F)F)C1 (stereo unspecified)	Sm TGR inh 28µM
COc1ccc(CCC(=O)NC2CC(=O)N(c3ccc(OC)cc3)C2)cc1 (stereo unspecified)	none (no result: AMA1 RON2 block, RE007 growth inh, AmpC inh no detg)
CCOc1ccc(-n2c(=O)c3c(C)c(C(=O)N(C)C)sc3n(Cc3cc(C)ccc3C)c2=O)cc1	none (no result: AMA1 RON2 block, RE007 growth inh, AmpC inh no detg)
COc1ccc(Oc2nc(-c3cccnc3)nc3ccccc23)cc1	none
Cc1ccc(C)c(S(=O)(=O)N2CCN(C(=O)/C=C/c3ccco3)CC2)c1	Sm TGR inh 4µM
O=C(Nc1cccc(C(=O)Nc2ccc(Br)cc2)c1)c1ccccc1	AmpC inh no detg 32µM
CCCOc1ccc(N2C(=O)CC(N3CCC(c4nncn4CC)CC3)C2=O)cc1 (stereo unspecified)	RE007 growth inh 13µM, Sm TGR inh inconclusive (no result: AmpC inh no detg)
Cc1ccccc1C1=CCN(c2ncc(NC(=O)c3ccc(Cl)cc3)cc2C(=O)O)CC1	Sm TGR inh 40µM (no result: AMA1 RON2 block, RE007 growth inh, AmpC inh no detg)
Cc1nc([N+](=O)[O-])c(Sc2nc3ccc([N+](=O)[O-])cc3[nH]2)n1Cc1ccccc1	Sm TGR inh 14µM
COc1ccc(-c2nc3scc(CCNS(=O)(=O)c4ccc(F)cc4C)n3n2)cc1	none (no result: AMA1 RON2 block, RE007 growth inh, AmpC inh no detg)
CCc1nnc(NC(=O)/C=C/c2ccco2)s1	Sm TGR inh 40µM
O=C1Nc2ccc(F)cc2C12Nc1ccccc1-c1nnc(SCc3ccccc3)nc1O2 (stereo unspecified)	AmpC inh no detg 18µM
COC(=O)c1sc(NC(=O)c2ccoc2C)nc1C	none
CCN1CCN(C(c2ccccc2F)c2c(O)cc(C)n(CCOC)c2=O)CC1 (stereo unspecified)	Sm TGR inh 7.9µM (no result: AMA1 RON2 block, RE007 growth inh, AmpC inh no detg)
COc1ccc(OC)c(C(c2nnnn2Cc2ccco2)N2CCN(C)CC2)c1 (stereo unspecified)	none
O=C(NCC(c1ccco1)S(=O)(=O)c1cccs1)c1ccccc1F (stereo unspecified)	Sm TGR inh 11µM (no result: AMA1 RON2 block, RE007 growth inh, AmpC inh no detg)
O=C(O)c1cccc(Nc2cc(Cl)c3nonc3c2[N+](=O)[O-])c1	AmpC detergent inconclusive, Sm TGR inh 0.35µM
Cc1ccc(NC(=O)C(CC(C)C)N2Cc3ccccc3C2=O)cc1F (stereo unspecified)	none (no result: AMA1 RON2 block, RE007 growth inh, AmpC inh no detg)
CCOc1ccc(NC(=O)CN2CCN(CC(=O)c3ccc(OC)c(OC)c3)CC2)cc1	Sm TGR inh 32µM
CCCCN(C)CCNC(=O)c1cn(C)c(=O)c2c1c1ccccc1n2C	Sm TGR inh 45µM
CC(=O)O[C@H]1CCC2C3CCC4=CC(=O)CCC4=C3C=C[C@@]21C (stereo partly specified)	Sm TGR inh 5µM
CCOc1ccc(NC(=O)c2cc(C)nc3c2c(C)nn3-c2cccc(F)c2)cc1	none (no result: AMA1 RON2 block, RE007 growth inh, AmpC inh no detg)
CCOC(=O)c1c(-c2ccc(C)cc2)csc1NC(=O)c1cc(=O)c2ccc(C)cc2o1	none (no result: AMA1 RON2 block, RE007 growth inh, AmpC inh no detg)
CC(=S)c1c(C)cc2cc(C)ccn12	AMA1 RON2 block inconclusive, Sm TGR inh 18µM
CN(C)c1ccc(C=NN2C(=O)CSC2=S)c(Cl)c1	none (no result: AmpC detergent, AmpC inh no detg, Sm TGR inh)
Cc1cc(NC(=O)CCS(=O)(=O)c2nc(-c3ccccc3)cc(C(F)(F)F)n2)no1	Sm TGR inh 32µM
COC(=O)c1c(Oc2ccc(OC)cc2)nnc(-c2ccccc2)c1-c1ccccc1	none (no result: AMA1 RON2 block, RE007 growth inh, AmpC inh no detg)
COc1ccc2ccccc2c1/C=N/N1C(=O)CSC1=S	AmpC inh no detg 16µM
O=C(NCC(c1cccnc1)N1CCN(c2ccccc2F)CC1)C(=O)Nc1ccc(F)cc1F (stereo unspecified)	none (no result: AMA1 RON2 block, RE007 growth inh, AmpC inh no detg)
COc1cc(OC)cc(-c2cc3ncccc3cn2)c1	none
COc1cccc(N2C(=O)C(CC(=O)Nc3cccc(F)c3)N(C(C)C)C2=O)c1 (stereo unspecified)	none (no result: AMA1 RON2 block, RE007 growth inh, AmpC inh no detg)
COc1ccc(OC)c(NC(=O)c2nc(SCc3ccccc3F)ncc2Cl)c1	none (no result: AMA1 RON2 block, RE007 growth inh, AmpC inh no detg)
COc1ccc(OC)c(NC(=O)Cn2c(=O)n(Cc3nc(C)no3)c(=O)c3ccccc32)c1	none (no result: AMA1 RON2 block, RE007 growth inh, AmpC inh no detg)
Cc1ccc(S(=O)(=O)N2CCOCC2)cc1NC(=O)Cn1nnc(-c2ccccc2)n1	none (no result: AmpC detergent, AmpC inh no detg, Sm TGR inh)
O=C(CSc1nc2[nH]ncc2c(=O)n1-c1ccccc1Br)NCc1ccco1	Sm TGR inh 22µM
COc1cccc([C@@H]2Nc3ccc(C(=O)O)cc3[C@@H]3C=CC[C@@H]32)c1OC	none (no result: AMA1 RON2 block, RE007 growth inh, AmpC inh no detg)
O=C(CCl)Nc1cccc(S(=O)(=O)N2CCCCCC2)c1	Sm TGR inh 11µM (no result: RE007 growth inh)
Cc1ccccc1NC(=O)c1c(C)[nH]c(=S)c(C#N)c1-c1ccco1	none
COc1cccc(/C=N/N2C(=O)CSC2=S)c1O	Sm TGR inh 5.6µM
CC(=O)C(=Nc1ccccc1Cl)NNc1ccc(Cl)cc1	AMA1 RON2 block 20µM, Sm TGR inh 40µM
COc1ccc(N2C(=O)CC(NCCNc3ccc([N+](=O)[O-])cn3)C2=O)cc1 (stereo unspecified)	Sm TGR inh 14µM
COc1ccc(-c2cc(C(F)(F)F)nc(S(=O)(=O)CCCC(=O)Nc3ccccc3C(F)(F)F)n2)cc1OC	Sm TGR inh inconclusive (no result: AMA1 RON2 block, RE007 growth inh, AmpC inh no detg)
COc1ccc(C2/C=C\CN(C(=O)Nc3ccccc3)CC(=O)N2Cc2ccc(F)cc2)cc1 (stereo unspecified)	none
CC1CCCC(C)N1c1nnc(NC(=O)Cn2c(=O)oc3ccccc32)s1 (stereo unspecified)	AmpC inh no detg 10µM
Cc1ccc2c(c1)Oc1ccc([N+](=O)[O-])cc1C(=O)N2	none
COC(=O)c1sc(=S)sc1C(=O)OC	RE007 growth inh 32µM
Cc1ccc(/C=N/n2c(-c3ccccn3)n[nH]c2=S)o1	AMA1 RON2 block inconclusive, Sm TGR inh 45µM
c1ccc(-c2cn3c4c(sc3n2)CCCC4)cc1	RE007 growth inh 25µM
CN(C(=O)CSc1nc(-c2ccccc2)no1)c1ccc(F)cc1	none (no result: AMA1 RON2 block, RE007 growth inh, AmpC inh no detg)
CCOc1ccc(N2C(=O)CC(NCCNc3ccc([N+](=O)[O-])cn3)C2=O)cc1 (stereo unspecified)	Sm TGR inh 7.1µM
Cc1ncc(CN2CCCC(C(=O)Nc3ccc(-c4ccco4)cc3)C2)n1C (stereo unspecified)	none

Bioassay records deposited in PubChem BioAssay by National Center for Advancing Translational Sciences (NCATS).
